# Measurements published in publication PMC7862700, “An all-to-all approach to the identification of sequence-specific readers for epigenetic DNA modifications on cytosine”.
# What was measured:
# Assay in all cases: DAPPL (digital affinity profiling via proximity ligation, sequencing); 10 mM Tris-HCl pH 7.5, 50 mM NaCl, 1 mM DTT, 4% glycerol, room temperature, 30 min; GST-TFs on glutathione beads, 16-mer random dsDNA library, 0.1% formaldehyde crosslink after washing; high values mean tight binding
# FEV = molecular target: T1, FEV (Homo sapiens, UniProt Q99581 1-238); settings: protein: recombinant; tags: N-terminal GST; dsDNA, one strand shown
# T1 sequence: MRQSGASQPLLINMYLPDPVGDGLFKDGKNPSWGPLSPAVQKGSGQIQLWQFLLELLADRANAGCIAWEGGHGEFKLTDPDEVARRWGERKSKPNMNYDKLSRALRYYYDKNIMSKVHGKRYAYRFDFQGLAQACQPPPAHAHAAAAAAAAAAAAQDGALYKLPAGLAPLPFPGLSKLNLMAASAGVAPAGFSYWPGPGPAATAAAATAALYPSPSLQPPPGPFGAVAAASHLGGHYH
# Procedure, shortened: (§1)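 The binding signal reported is, for every hexamer, its read frequency for a factor over its read frequency for the tag-only sample. Reads came from pools of yeast-expressed, GST-fused human transcription factors on glutathione beads, barcoded with DNA and mixed with that sample, which were incubated with 200 nmole of a random double-stranded 16-mer DNA library in Tris/NaCl/DTT/glycerol buffer at room temperature for 30 min. After washing, the pools were crosslinked with 0.1% formaldehyde, proximity-ligated with BsaI/T4 ligase for 1 h at 37 °C, PCR-amplified and sequenced on an Illumina NextSeq500.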
# ETV5 = ETV5 (Homo sapiens, UniProt P41161 1-510); settings: protein: recombinant; tags: N-terminal GST; dsDNA, one strand shown
# Sequence of ETV5 (P41161 whole entry): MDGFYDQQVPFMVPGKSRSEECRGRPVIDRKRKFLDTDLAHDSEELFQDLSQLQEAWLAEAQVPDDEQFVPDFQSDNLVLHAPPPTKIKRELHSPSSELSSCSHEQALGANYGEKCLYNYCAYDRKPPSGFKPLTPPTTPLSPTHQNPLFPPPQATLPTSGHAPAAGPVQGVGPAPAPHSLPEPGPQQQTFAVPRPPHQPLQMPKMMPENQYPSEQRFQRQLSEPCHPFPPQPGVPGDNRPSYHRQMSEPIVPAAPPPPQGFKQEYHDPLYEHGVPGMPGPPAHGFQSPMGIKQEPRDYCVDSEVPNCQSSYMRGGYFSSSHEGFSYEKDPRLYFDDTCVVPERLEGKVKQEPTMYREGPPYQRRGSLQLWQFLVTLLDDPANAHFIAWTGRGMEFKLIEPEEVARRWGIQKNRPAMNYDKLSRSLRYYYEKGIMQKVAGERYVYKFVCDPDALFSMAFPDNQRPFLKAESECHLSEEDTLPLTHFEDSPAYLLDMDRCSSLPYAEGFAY
# Procedure, shortened: as §1
# HSF1 = HSF1 (Homo sapiens, UniProt Q00613 1-529); settings: protein: recombinant; tags: N-terminal GST; chain copies: 3; dsDNA, one strand shown
# Sequence of HSF1 (Q00613 whole entry): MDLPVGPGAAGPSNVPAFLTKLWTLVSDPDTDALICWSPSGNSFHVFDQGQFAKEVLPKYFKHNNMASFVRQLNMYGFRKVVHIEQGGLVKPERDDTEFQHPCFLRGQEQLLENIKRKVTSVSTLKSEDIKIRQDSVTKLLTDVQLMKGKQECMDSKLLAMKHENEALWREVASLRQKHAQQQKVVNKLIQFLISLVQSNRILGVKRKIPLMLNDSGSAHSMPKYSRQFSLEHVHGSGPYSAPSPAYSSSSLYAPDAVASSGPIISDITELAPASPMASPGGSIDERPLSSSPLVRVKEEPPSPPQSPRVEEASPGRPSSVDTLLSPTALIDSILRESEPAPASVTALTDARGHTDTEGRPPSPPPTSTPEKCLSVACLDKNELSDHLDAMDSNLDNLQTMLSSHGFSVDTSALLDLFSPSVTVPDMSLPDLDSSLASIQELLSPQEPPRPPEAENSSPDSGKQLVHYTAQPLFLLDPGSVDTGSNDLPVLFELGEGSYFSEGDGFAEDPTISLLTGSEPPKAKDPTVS
# Procedure, shortened: as §1
# SPIC = molecular target: T2, SPIC (Homo sapiens, UniProt Q8N5J4 1-248); settings: protein: recombinant; tags: N-terminal GST; dsDNA, one strand shown
# T2 sequence: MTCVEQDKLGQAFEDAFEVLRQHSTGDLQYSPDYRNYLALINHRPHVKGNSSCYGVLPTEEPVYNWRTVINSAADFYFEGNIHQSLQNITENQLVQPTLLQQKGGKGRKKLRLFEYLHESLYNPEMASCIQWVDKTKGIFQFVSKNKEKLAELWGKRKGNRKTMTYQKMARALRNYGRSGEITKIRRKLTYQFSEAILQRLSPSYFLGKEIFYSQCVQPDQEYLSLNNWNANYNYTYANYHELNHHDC
# Procedure, shortened: as §1
# ELF4 = ELF4 (Homo sapiens, UniProt Q99607 1-663); settings: protein: recombinant; tags: N-terminal GST; dsDNA, one strand shown
# Sequence of ELF4 (Q99607 whole entry): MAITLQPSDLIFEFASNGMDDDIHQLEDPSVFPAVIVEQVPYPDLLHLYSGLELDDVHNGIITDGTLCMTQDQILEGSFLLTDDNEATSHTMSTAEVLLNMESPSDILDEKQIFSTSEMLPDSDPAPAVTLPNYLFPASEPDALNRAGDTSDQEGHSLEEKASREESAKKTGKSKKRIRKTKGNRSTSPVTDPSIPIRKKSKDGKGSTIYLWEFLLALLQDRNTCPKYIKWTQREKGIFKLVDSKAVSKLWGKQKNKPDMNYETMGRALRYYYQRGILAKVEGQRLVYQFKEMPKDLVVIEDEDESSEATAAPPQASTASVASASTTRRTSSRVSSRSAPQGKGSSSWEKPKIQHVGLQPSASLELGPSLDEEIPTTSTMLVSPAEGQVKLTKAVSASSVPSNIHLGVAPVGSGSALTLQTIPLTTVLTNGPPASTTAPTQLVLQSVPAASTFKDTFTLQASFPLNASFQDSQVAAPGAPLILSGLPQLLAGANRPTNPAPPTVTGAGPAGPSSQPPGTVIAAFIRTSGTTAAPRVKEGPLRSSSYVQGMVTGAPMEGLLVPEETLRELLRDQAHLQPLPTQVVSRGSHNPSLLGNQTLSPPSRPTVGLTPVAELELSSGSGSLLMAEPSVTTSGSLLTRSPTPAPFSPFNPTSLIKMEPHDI
# Procedure, shortened: as §1
# ELK4 = molecular target: T3, ELK4 (Homo sapiens, UniProt P28324-2 1-405); settings: protein: recombinant; tags: N-terminal GST; dsDNA, one strand shown
# T3 sequence: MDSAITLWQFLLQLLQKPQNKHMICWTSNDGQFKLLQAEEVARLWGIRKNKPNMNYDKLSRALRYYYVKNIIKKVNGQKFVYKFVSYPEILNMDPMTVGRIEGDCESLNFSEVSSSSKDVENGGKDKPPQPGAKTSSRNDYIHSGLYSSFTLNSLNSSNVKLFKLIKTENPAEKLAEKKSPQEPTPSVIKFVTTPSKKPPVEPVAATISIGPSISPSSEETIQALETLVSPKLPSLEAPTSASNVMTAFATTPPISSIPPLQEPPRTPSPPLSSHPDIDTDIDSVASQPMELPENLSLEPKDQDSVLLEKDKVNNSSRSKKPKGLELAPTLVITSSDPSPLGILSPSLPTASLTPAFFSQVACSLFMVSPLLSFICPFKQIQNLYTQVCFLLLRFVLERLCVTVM
# Procedure, shortened: as §1
# ETV2 = molecular target: T4, ETV2 (Homo sapiens, UniProt O00321 1-342); settings: protein: recombinant; tags: N-terminal GST; dsDNA, one strand shown
# T4 sequence: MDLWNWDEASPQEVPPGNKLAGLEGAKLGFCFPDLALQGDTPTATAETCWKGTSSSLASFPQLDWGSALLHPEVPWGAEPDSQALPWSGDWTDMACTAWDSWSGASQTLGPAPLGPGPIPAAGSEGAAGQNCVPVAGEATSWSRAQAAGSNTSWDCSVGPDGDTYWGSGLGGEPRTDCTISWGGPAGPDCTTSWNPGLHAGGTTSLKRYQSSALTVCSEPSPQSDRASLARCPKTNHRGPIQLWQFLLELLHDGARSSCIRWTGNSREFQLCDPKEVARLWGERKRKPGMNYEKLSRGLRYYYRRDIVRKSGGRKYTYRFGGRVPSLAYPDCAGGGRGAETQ
# Procedure, shortened: as §1
# ELF3 = molecular target: T5, ELF3 (Homo sapiens, UniProt P78545 1-371); settings: protein: recombinant; tags: N-terminal GST; dsDNA, one strand shown
# T5 sequence: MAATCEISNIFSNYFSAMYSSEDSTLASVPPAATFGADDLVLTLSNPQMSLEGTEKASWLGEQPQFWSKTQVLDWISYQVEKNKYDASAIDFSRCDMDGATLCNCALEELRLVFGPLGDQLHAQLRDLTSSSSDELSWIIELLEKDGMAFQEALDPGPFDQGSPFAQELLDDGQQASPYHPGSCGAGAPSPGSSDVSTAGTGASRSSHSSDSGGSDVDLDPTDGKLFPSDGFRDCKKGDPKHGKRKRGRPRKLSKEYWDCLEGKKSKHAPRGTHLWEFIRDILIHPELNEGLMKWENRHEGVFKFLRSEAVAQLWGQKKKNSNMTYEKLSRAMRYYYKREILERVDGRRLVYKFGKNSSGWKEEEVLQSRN
# Procedure, shortened: as §1
# CRX = CRX (Homo sapiens, UniProt O43186 1-299); settings: protein: recombinant; tags: N-terminal GST; dsDNA, one strand shown
# Sequence of CRX (O43186 whole entry): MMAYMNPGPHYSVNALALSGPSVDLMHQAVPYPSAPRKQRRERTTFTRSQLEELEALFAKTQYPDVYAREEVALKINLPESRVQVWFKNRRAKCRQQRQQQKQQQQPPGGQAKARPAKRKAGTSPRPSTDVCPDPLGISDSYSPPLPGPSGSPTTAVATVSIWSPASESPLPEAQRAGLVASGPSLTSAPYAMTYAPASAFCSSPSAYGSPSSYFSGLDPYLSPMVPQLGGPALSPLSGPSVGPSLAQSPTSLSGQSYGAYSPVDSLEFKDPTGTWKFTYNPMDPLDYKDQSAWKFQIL
# Procedure, shortened: as §1
# ETV1 = ETV1 (Homo sapiens, UniProt P50549 1-477); settings: protein: recombinant; tags: N-terminal GST; dsDNA, one strand shown
# Sequence of ETV1 (P50549 whole entry): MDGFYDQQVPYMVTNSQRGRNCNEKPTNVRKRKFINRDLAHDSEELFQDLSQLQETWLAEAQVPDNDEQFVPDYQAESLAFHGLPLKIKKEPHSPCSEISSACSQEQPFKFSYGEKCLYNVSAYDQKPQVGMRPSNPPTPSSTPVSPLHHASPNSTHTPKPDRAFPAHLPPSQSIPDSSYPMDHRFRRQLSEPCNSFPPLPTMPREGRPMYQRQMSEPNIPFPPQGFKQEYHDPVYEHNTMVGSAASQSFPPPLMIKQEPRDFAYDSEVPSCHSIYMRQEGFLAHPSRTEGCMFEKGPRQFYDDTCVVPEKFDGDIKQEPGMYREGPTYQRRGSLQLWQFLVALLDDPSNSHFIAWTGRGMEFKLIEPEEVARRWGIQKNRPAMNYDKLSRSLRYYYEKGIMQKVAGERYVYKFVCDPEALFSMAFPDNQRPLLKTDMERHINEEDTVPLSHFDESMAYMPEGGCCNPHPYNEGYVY
# Procedure, shortened: as §1
# ERF = molecular target: T6, ERF (Homo sapiens, UniProt P50548 1-548); settings: protein: recombinant; tags: N-terminal GST; dsDNA, one strand shown
# T6 sequence: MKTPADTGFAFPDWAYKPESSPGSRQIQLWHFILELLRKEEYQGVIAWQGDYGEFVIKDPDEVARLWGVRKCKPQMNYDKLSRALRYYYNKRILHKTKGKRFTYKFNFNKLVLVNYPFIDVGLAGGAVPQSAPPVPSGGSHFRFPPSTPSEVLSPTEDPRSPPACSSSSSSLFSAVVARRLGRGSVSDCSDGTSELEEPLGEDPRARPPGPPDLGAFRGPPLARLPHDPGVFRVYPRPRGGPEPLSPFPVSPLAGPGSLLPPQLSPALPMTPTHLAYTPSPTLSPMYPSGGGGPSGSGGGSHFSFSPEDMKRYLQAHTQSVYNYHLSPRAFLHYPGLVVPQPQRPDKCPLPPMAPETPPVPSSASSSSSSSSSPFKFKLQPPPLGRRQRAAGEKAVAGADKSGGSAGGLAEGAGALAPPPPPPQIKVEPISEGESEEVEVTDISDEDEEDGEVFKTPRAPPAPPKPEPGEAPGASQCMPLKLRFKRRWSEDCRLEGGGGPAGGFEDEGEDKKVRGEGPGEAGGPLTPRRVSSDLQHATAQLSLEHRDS
# Procedure, shortened: as §1
# ETV3L = molecular target: T7, ETV3L (Homo sapiens, UniProt Q6ZN32 1-361); settings: protein: recombinant; tags: N-terminal GST; dsDNA, one strand shown
# T7 sequence: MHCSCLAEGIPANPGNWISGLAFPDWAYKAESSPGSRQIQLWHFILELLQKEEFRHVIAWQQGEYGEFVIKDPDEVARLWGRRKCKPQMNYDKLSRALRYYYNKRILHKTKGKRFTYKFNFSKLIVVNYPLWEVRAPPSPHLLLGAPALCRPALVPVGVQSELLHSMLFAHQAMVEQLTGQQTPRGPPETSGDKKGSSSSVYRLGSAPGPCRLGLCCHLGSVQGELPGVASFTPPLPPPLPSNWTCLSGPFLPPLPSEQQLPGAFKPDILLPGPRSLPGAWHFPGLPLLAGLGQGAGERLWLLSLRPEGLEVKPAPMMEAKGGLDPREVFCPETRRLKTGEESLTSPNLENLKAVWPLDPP
# Procedure, shortened: as §1
# ETS2 = molecular target: T8, ETS2 (Homo sapiens, UniProt P15036 1-469); settings: protein: recombinant; tags: N-terminal GST; dsDNA, one strand shown
# T8 sequence: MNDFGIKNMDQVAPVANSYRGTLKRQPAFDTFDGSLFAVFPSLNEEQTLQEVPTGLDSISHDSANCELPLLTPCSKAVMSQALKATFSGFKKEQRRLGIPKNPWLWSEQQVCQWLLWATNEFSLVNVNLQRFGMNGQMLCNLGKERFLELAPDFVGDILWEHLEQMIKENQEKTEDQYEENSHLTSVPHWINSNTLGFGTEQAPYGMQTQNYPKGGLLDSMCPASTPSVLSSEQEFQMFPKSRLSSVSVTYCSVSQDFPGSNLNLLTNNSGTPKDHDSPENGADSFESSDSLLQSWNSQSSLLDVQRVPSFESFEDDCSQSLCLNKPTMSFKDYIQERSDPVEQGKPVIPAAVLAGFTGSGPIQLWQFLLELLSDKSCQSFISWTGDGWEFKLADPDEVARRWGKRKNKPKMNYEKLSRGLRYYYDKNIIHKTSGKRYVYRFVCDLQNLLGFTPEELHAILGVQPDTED
# Procedure, shortened: as §1
# SPDEF = molecular target: T9, SPDEF (Homo sapiens, UniProt O95238 1-335); settings: protein: recombinant; tags: N-terminal GST; dsDNA, one strand shown
# T9 sequence: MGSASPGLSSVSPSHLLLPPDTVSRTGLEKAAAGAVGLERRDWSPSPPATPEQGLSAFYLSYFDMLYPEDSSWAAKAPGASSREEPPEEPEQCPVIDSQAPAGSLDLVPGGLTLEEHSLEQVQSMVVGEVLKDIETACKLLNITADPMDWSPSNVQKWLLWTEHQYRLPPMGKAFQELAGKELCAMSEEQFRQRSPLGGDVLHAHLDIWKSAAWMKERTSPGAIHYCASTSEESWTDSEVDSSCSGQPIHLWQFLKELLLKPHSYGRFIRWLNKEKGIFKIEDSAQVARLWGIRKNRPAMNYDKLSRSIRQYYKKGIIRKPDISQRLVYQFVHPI
# Procedure, shortened: as §1
# ETV7 = molecular target: T10, ETV7 (Homo sapiens, UniProt Q9Y603 1-341); settings: protein: recombinant; tags: N-terminal GST; dsDNA, one strand shown
# T10 sequence: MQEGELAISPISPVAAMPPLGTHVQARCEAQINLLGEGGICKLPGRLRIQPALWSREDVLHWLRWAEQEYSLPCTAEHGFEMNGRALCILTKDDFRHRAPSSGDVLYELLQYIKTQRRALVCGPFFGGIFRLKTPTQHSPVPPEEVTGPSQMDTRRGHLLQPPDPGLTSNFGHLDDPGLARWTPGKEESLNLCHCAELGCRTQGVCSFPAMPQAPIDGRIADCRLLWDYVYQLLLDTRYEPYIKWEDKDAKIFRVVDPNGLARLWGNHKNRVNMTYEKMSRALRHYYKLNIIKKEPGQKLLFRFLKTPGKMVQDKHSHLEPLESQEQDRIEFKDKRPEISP
# Procedure, shortened: as §1
# ELF5 = molecular target: T11, ELF5 (Homo sapiens, UniProt Q9UKW6-2 1-255); settings: protein: recombinant; tags: N-terminal GST; dsDNA, one strand shown
# T11 sequence: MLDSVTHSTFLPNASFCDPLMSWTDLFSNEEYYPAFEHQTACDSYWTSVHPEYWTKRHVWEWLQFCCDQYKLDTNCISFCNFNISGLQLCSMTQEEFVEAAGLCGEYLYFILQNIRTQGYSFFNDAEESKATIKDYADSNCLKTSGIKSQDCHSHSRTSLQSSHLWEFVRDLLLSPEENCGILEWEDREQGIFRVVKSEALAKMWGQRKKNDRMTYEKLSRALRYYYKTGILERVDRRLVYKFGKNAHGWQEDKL
# Procedure, shortened: as §1
# ETV3 = molecular target: T12, ETV3 (Homo sapiens, UniProt P41162-2 1-143); settings: protein: recombinant; tags: N-terminal GST; dsDNA, one strand shown
# T12 sequence: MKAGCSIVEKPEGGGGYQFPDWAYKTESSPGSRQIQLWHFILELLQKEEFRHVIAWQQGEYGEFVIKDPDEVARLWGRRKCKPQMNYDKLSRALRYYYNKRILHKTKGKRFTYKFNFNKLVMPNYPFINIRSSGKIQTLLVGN
# Procedure, shortened: as §1
# ETV6 = ETV6 (Homo sapiens, UniProt P41212 1-452); settings: protein: recombinant; tags: N-terminal GST; dsDNA, one strand shown
# Sequence of ETV6 (P41212 whole entry): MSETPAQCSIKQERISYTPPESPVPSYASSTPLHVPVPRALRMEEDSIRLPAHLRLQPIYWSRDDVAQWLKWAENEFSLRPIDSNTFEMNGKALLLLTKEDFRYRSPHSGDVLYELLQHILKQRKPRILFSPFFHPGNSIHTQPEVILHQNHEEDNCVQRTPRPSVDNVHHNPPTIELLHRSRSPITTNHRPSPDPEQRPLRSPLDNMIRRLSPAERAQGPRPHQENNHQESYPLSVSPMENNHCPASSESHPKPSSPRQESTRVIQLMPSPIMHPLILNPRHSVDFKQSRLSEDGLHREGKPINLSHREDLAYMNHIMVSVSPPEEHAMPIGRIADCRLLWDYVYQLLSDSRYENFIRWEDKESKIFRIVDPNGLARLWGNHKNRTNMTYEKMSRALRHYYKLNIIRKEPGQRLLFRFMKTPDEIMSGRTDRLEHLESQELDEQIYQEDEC
# Procedure, shortened: as §1
sequence,measurement,setting,value
AATCAT,binding signal,FEV,"1.1 fold enrichment (6-mer frequency, TF over GST control)"
same,binding signal,ETV5,"1.15 fold enrichment (6-mer frequency, TF over GST control)"
same,binding signal,HSF1,"1.27 fold enrichment (6-mer frequency, TF over GST control)"
same,binding signal,SPIC,"1.14 fold enrichment (6-mer frequency, TF over GST control)"
same,binding signal,ELF4,"1.06 fold enrichment (6-mer frequency, TF over GST control)"
same,binding signal,ELK4,"1.12 fold enrichment (6-mer frequency, TF over GST control)"
same,binding signal,ETV2,"1.21 fold enrichment (6-mer frequency, TF over GST control)"
same,binding signal,ELF3,"1.17 fold enrichment (6-mer frequency, TF over GST control)"
same,binding signal,CRX,"1.39 fold enrichment (6-mer frequency, TF over GST control)"
same,binding signal,ETV1,"1.15 fold enrichment (6-mer frequency, TF over GST control)"
same,binding signal,ERF,"1.18 fold enrichment (6-mer frequency, TF over GST control)"
same,binding signal,ETV3L,"1.18 fold enrichment (6-mer frequency, TF over GST control)"
same,binding signal,ETS2,"1.11 fold enrichment (6-mer frequency, TF over GST control)"
same,binding signal,SPDEF,"1.07 fold enrichment (6-mer frequency, TF over GST control)"
same,binding signal,ETV7,"1.04 fold enrichment (6-mer frequency, TF over GST control)"
same,binding signal,ELF5,"1.18 fold enrichment (6-mer frequency, TF over GST control)"
same,binding signal,ETV3,"1.12 fold enrichment (6-mer frequency, TF over GST control)"
same,binding signal,ETV6,"1.16 fold enrichment (6-mer frequency, TF over GST control)"
